Legend:
Experiment in all cases: PBM binding z-score (relative to random genomic background probes); higher = stronger binding; sequences stand for … in GC…GCGATTGACAGCGTAGAATGAAGG
[1] = test system: FXR:RXRa (NR concentration 270 nM, RXRa partner concentration 90 nM)
How it was run: (§1)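 Each nuclear receptor dimer, without ligand, was incubated for 1 h on custom Agilent 4×180K protein-binding microarrays. Binding was detected with antibodies against each partner (one per run), and scanned fluorescence was regression-normalized. The binding z-scores are referenced to random human genomic background probes.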

[2] = test system: LXRa:RXRa (NR concentration 270 nM, RXRa partner concentration 90 nM)
How it was run: as §1

[3] = test system: LXRa homodimer (NR concentration 270 nM)
How it was run: as §1

[4] = test system: LXRb:RXRa (NR concentration 270 nM, RXRa partner concentration 90 nM)
How it was run: as §1

[5] = test system: LXRb homodimer (NR concentration 270 nM)
How it was run: as §1

[6] = test system: PPARa:RXRa (NR concentration 270 nM, RXRa partner concentration 90 nM)
How it was run: as §1

[7] = test system: PPARg:RXRa (NR concentration 180 nM, RXRa partner concentration 90 nM)
How it was run: as §1

[8] = test system: PPARg:RXRa 270nM:90nM, anti-RXR (NR concentration 270 nM, RXRa partner concentration 90 nM)
How it was run: as §1

[9] = test system: PPARg:RXRa 30nM:10nM, anti-RXR (NR concentration 30 nM, RXRa partner concentration 10 nM)
How it was run: as §1

[10] = test system: PPARg:RXRa 90nM:30nM, anti-RXR (NR concentration 90 nM, RXRa partner concentration 30 nM)
How it was run: as §1

[11] = test system: PPARg:RXRa DBDmut IVT, anti-RXR (DBD mutation: RXRa K156A/R161A, NR concentration 270 nM, RXRa partner concentration 90 nM)
How it was run: as §1

[12] = test system: PPARg:RXRa IVT, anti-PPARg (NR concentration 270 nM, RXRa partner concentration 90 nM)
How it was run: as §1

[13] = test system: PPARg DBDmut:RXRa IVT, anti-PPARg (DBD mutation: PPARg1 K132A/R137A, NR concentration 270 nM, RXRa partner concentration 90 nM)
How it was run: as §1

[14] = test system: PPARg DBDmut IVT, anti-PPARg (DBD mutation: PPARg1 K132A/R137A, NR concentration 270 nM)
How it was run: as §1

[15] = test system: PPARg homodimer (NR concentration 180 nM)
How it was run: as §1

[16] = test system: PXR:RXRa (NR concentration 270 nM, RXRa partner concentration 90 nM)
How it was run: as §1

[17] = test system: PXR homodimer (NR concentration 270 nM)
How it was run: as §1

[18] = test system: RARa:RXR (NR concentration 270 nM, RXRa partner concentration 90 nM)
How it was run: as §1

[19] = test system: RARa homodimer (NR concentration 270 nM)
How it was run: as §1

[20] = test system: RARb:RXRa (NR concentration 270 nM, RXRa partner concentration 90 nM)
How it was run: as §1

Sequence	PBM binding z-score [1]	PBM binding z-score [2]	PBM binding z-score [3]	PBM binding z-score [4]	PBM binding z-score [5]	PBM binding z-score [6]	PBM binding z-score [7]	PBM binding z-score [8]	PBM binding z-score [9]	PBM binding z-score [10]	PBM binding z-score [11]	PBM binding z-score [12]	PBM binding z-score [13]	PBM binding z-score [14]	PBM binding z-score [15]	PBM binding z-score [16]	PBM binding z-score [17]	PBM binding z-score [18]	PBM binding z-score [19]	PBM binding z-score [20]
TCTCGGAGGACACGAAGGTCCGAGCTTTCCAGAG	0.324	-0.29	-0.723	-0.734	-1.4	0.0732	-0.408	0.645	1.71	1.12	1.24	-0.478	-0.785	-1.37	-0.731	-0.253	-0.438	-0.322	-1.26	1.56
ATCTCTAGGTAACCATGTTCAGTGAATGCCGAAC	0.171	0.321	0.00917	0.435	0.529	0.518	0.664	0.662	0.044	0.484	3.64	2.88	0.786	1.37	0.698	0.218	0.202	0.406	0.844	0.355
GCTAGTTGGTCAGTAAAAGGTCACAAACCGGTCG	3.06	3.78	3.4	3.99	0.763	4.53	2.59	4.01	2.23	3.46	0.812	2.83	-0.571	-0.0957	2.9	4.8	1.2	5.58	1.91	3.91
TGTCATAGTTCAAAGGTAACGTAAGTATCCACAC	4.03	4.22	1.04	2.89	0.786	4.17	5.59	5.56	2.89	4.8	-0.243	3.05	1.21	1.83	1.56	3.52	1.08	4.52	1.31	3.46
ACTTACGGGTCAACGAGATTATAGCACGCGTATA	6.86	4.16	0.415	3.82	1.09	5.71	5.29	5.21	2.2	4.07	3.56	4.11	1.69	2.1	2.79	3.31	0.376	4.37	1.47	4.23
ACAGACAGGTGAGTGAAGCTAACTCAGCTGGACG	-0.673	-0.375	-0.787	-0.865	-0.79	-0.342	0.546	-0.404	-0.443	-0.258	0.196	0.291	-0.859	-1.17	-1.1	-0.701	-0.552	-0.839	-0.721	0.276
TACACAGGGTCAAAGGCCAGAGTACGAATGTCGA	6.94	5.94	1.96	4.44	1.69	5.95	7.46	7.03	4.73	6.42	1.53	4.08	0.992	0.428	1.44	4.11	0.543	5.47	0.487	4.53
CAAACTAGGGCAAGAGGTCAAAGTCCGCTTCCCG	5.03	5.04	4.65	4.67	0.677	5.74	8.05	6.92	5.45	6.96	6.91	7.47	1.69	0.0985	3	5.35	1.49	5.98	1.61	4.51
TAGCCTAGGTCATGGGCCAATATACCACGCGAAC	4.48	3.55	0.401	2.56	0.00748	4.3	4.22	3.93	1.34	2.91	1.34	3.16	0.749	-0.176	1.44	1.86	-0.28	2.92	0.353	3.77
TCATATAGGTAAAGGTGATAGTCGAACGATATGA	0.212	0.601	-0.19	0.539	-0.129	2.02	2.72	3.48	3.92	3.51	3.45	3.38	1.17	1.36	0.694	0.398	0.262	0.569	0.68	1.09
GGAACGAGGGCAAGTTGATAGCCGAGTTTGATGG	0.943	0.357	-0.311	0.355	-0.62	1.94	0.924	1.09	-0.224	0.405	3.6	2.74	-0.528	-0.707	0.106	0.822	0.247	0.442	-0.485	2.88
CCTAGCAGGCCAATCTGGGTCACTCATGGCTTGA	0.761	0.933	-0.409	0.376	-1.09	2.62	1.75	1.93	0.0126	0.944	4.04	4.89	-0.176	-0.808	0.139	0.641	-0.181	0.915	-0.68	1.44
CAAACTAGGTCATGAGGTCAAAGTCCGCTTCCCG	6.96	6.16	5.21	4.92	1.82	6.48	9.89	8.16	6.58	8.76	8.1	8.5	2.32	1.99	5.08	5.91	4.28	6.92	2.05	5.03
ATATGTAGGTTACAGCCGGGTCATTCAGGCTATG	2.26	3.47	0.993	2.28	0.202	4.51	5.97	5.46	2.52	4.67	7.69	7.35	1.69	1.39	1.97	3.43	1.66	3.51	0.487	2.26
